Measurements from the supplement of paper PMC9135407.
Values joined by “and” are separate entries in the source; they are usually repeats but may differ in a detail not shown here. Equal entries are not always repeated. Structures can show the parent of a compound that is named as a salt. The whole screen tested about 5,800 compounds, of which about 620 (11%) showed activity. What follows is part of a selection rich in actives, with near analogues and random picks from the rest. Values without a mark were called inactive.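 How the source made its calls: active = score above a cut-off or among the top three wells of a plate; in these data no inactive exceeds 0.85.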

Tested on: primary human hepatic stellate cells (donor 1)
Assay: scaled lipid accumulation score (0 = DMSO-like, 1 = nortriptyline-like); higher = stronger HSC inactivation (lipid re-accumulation), active = hit call of the paper
Settings: 48 h
[1] = library stock concentration: 10 mM
[2] = library stock concentration: 1 mM
[3] = library stock concentration: 3.33 mM
[4] = library stock concentration: 80 uM
[5] = library stock concentration: 400 uM
[6] = library stock concentration: 2 mM

For COCCOc1cc2nc[nH]c(=O)c2cc1OCCOC, the “scaled lipid accumulation score” value [1] was 0.018.

For CCCCC[C@H](O)/C=C/[C@H]1C=CC(=O)[C@@H]1CCCCCCC(=O)O [Prostaglandin A1], the “scaled lipid accumulation score” value [2] was 0.022 and 0.047.

In the case of Nc1nc2c([nH]c(=O)n2[C@H]2C[C@H](O)[C@@H](CO)O2)c(=O)[nH]1 [8-hydroxy-2'-deoxy Guanosine], the “scaled lipid accumulation score” value [2] is reported as at most 0.

For C[C@@H]1CC(=O)NN=C1c1ccc(NN=C(C#N)C#N)cc1, the “scaled lipid accumulation score” value [1] was 0.073.

In the case of C[C@@H]1CC(=O)NN=C1c1ccc(NN=C(C#N)C#N)cc1 [Levosimendan], the “scaled lipid accumulation score” value [3] is reported as at most 0 and the “scaled lipid accumulation score” value [1] is reported as at most 0.

For Cc1ccccc1/C=C/C1=NCCN1 [Metrazoline oxalate], the “scaled lipid accumulation score” value [1] was 0.381.

With CCCCCC(=O)/C=C/C=C\CCCCCCCC(=O)O [13-Keto-octadeca-9Z,11E-dienoic acid] the “scaled lipid accumulation score” value (library stock concentration: 100 uM) was 0.012.

For O=Cc1c2[nH]c3ccccc3c2cc2[nH]c3ccccc3c12 [6-Formylindolo [3,2-B] carbazole], the “scaled lipid accumulation score” value [2] was at most -0.02.

NC(C(=O)O)c1ccc(C(=O)O)c(C(=O)O)c1 (centres undefined) was tested, and the “scaled lipid accumulation score” value [1] was at most -0.006.

In the case of Cc1c(NC(=O)OC[C@@H]2COCCN2)cn2ncnc(Nc3ccc4c(cnn4Cc4cccc(F)c4)c3)c12.Cl, the “scaled lipid accumulation score” value [3] is reported as 1.15 (active) and the “scaled lipid accumulation score” value [1] is reported as 1.2 (active).

In the case of CN(C)c1cc2c(Nc3ccc4c(cnn4Cc4ccccc4)c3)ncnc2cn1, the “scaled lipid accumulation score” value [1] is reported as 0.524.

In the case of Cc1nc2ccc(NC(=O)Nc3ccnc4cccnc34)cc2o1, the “scaled lipid accumulation score” value [1] is reported as at most -0.006.

CC(=O)[C@]1(O)Cc2c(O)c3c(c(O)c2[C@@H](O[C@H]2C[C@H](N)[C@H](O)[C@H](C)O2)C1)C(=O)c1ccccc1C3=O was tested, and the “scaled lipid accumulation score” value [1] was 0.372.

CC(=O)[C@]1(O)Cc2c(O)c3c(c(O)c2[C@@H](O[C@H]2C[C@H](N)[C@H](O)[C@H](C)O2)C1)C(=O)c1ccccc1C3=O [Idarubicin HCl] was tested, and the “scaled lipid accumulation score” value [3] was 0.288 and the “scaled lipid accumulation score” value [1] was 0.179.

In the case of CC(=O)[C@]1(O)Cc2c(O)c3c(c(O)c2[C@@H](O[C@H]2C[C@H](N)[C@H](O)[C@H](C)O2)C1)C(=O)c1ccccc1C3=O [Idarubicin], the “scaled lipid accumulation score” value (library stock concentration: 4 mM) is reported as 0.387 and the “scaled lipid accumulation score” value [1] is reported as at most -0.07.

COc1cc(COc2cc(N)c(Cl)cc2C(=O)CCC2CCN(CCNS(C)(=O)=O)CC2)cc(OC)c1.Cl was tested, and the “scaled lipid accumulation score” value [1] was 1.06 (active).

For CCCCN1CCC(CCC(=O)c2cc(Cl)c(N)cc2OC)CC1, the “scaled lipid accumulation score” value [1] was 0.511.

COc1cc(N)c(Cl)cc1C(=O)CCC1CCN(CCNS(C)(=O)=O)CC1 was tested, and the “scaled lipid accumulation score” value [1] was at most 0.

CC(C)(Cc1ccc2ccccc2c1)NC[C@@H](O)COc1cccc(Cl)c1C#N was tested, and the “scaled lipid accumulation score” value [3] was 0.524 and the “scaled lipid accumulation score” value [1] was 0.023.

CC(C)Oc1ccc(Cc2ccc(NC3=NCCN3)cc2)cc1 was tested, and the “scaled lipid accumulation score” value [2] was 0.221.

For CN(C)CC=CC(=O)Nc1cc2c(Nc3ccc(F)c(Cl)c3)ncnc2cc1O[C@H]1CCOC1 [Afatinib (BIBW2992)], the “scaled lipid accumulation score” value [3] was 1.12 (active).

CN(C)C/C=C/C(=O)Nc1cc2c(Nc3ccc(F)c(Cl)c3)ncnc2cc1O[C@H]1CCOC1 was tested, and the “scaled lipid accumulation score” value [4] was 0.425, the “scaled lipid accumulation score” value [5] was 0.614 and the “scaled lipid accumulation score” value [1] was 0.544.

In the case of CN(C)CC=CC(=O)Nc1cc2c(Nc3ccc(F)c(Cl)c3)ncnc2cc1OC1CCOC1 (centres undefined), the “scaled lipid accumulation score” value [6] is reported as 0.855 (active).

CN(C)C/C=C/C(=O)Nc1cc2c(Nc3ccc(F)c(Cl)c3)ncnc2cc1O[C@H]1CCOC1 [Afatinib  (TOVOK,  BIBW-2992) (10 mM)] was tested, and the “scaled lipid accumulation score” value [1] was 0.256.

CN(C)C/C=C/C(=O)Nc1cc2c(Nc3ccc(F)c(Cl)c3)ncnc2cc1O[C@H]1CCOC1 [Afatinib  (TOVOK,  BIBW-2992) (2 mM)] was tested, and the “scaled lipid accumulation score” value [6] was 1.29 (active).

For CN(C)C/C=C/C(=O)Nc1cc2c(Nc3ccc(F)c(Cl)c3)ncnc2cc1O[C@H]1CCOC1 [Afatinib (BIBW2992)], the “scaled lipid accumulation score” value [1] was 0.323.

In the case of CN(C)C/C=C/C(=O)Nc1cc2c(Nc3ccc(F)c(Cl)c3)ncnc2cc1O[C@H]1CCOC1 [Afatinib  (TOVOK,  BIBW-2992) (0.4 mM)], the “scaled lipid accumulation score” value [5] is reported as 0.318.

With Cc1cc(/C(=C/Nc2ccc(Cl)cc2)C(=O)Nc2ccc(Cl)cc2)on1 the “scaled lipid accumulation score” value [1] was 0.332.

For CCCCCC#CCC#CCCCCCCCC(=O)O [9,12-Octadecadiynoic Acid], the “scaled lipid accumulation score” value [2] was 0.001.

In the case of Cc1c(C)c2c(c(C)c1O)CCC(C)(CCCC(C)CCCC(C)CCCC(C)C)O2 (stereo not drawn) [Alpha-tochopherol], the “scaled lipid accumulation score” value [1] is reported as at most 0.

COc1cc(C[C@H]2C(=O)OC[C@@H]2Cc2ccc(OC)c(OC)c2)ccc1O [Arctigenin] was tested, and the “scaled lipid accumulation score” value [1] was at most -0.006.

In the case of C/C(=N\NC(=O)C1C(=O)NCC1c1ccccc1)c1cccc(Br)c1 (centres undefined), the “scaled lipid accumulation score” value [1] is reported as at most -0.001.

For CCOC(=O)C1=C(N)Oc2ccc(Br)cc2C1C(C#N)C(=O)OCC (centres undefined), the “scaled lipid accumulation score” value [3] was 0.391 and the “scaled lipid accumulation score” value [1] was 0.006.

For CCOC(=O)C1=C(N)Oc2ccc(Br)cc2[C@H]1[C@H](C#N)C(=O)OCC, the “scaled lipid accumulation score” value [1] was 1.15 (active).

In the case of CCCCCCCCCCCCCCCC(=O)OCC(O)C1OC(=O)C(O)=C1O [L-Ascorbyl 6-palmitate], the “scaled lipid accumulation score” value [3] is reported as 0.009 and the “scaled lipid accumulation score” value [1] is reported as at most 0.

CC1(CN2CCC(n3c(=O)[nH]c4ccccc43)CC2)OCc2ccccc2-n2cccc21 (centres undefined) was tested, and the “scaled lipid accumulation score” value [1] was 0.057.

In the case of O=C(Nc1cc(Cl)cc2c1[nH]c1cnccc12)c1cccnc1 [IKK Inhibitor X], the “scaled lipid accumulation score” value [3] is reported as at most 0.

With COc1cc2ncnc(N3CCN(C(=O)Nc4ccc(Oc5ccccc5)cc4)CC3)c2cc1OC the “scaled lipid accumulation score” value [4] was at most -0.001, the “scaled lipid accumulation score” value [5] was at most -0.001 and the “scaled lipid accumulation score” value [6] was at most -0.001. The “scaled lipid accumulation score” value [1] was at most -0.001.

With C#Cc1cccc(Nc2ncnc3cc(OCCOC)c(OCCOC)cc23)c1 [Erlotinib HCl (OSI-744)] the “scaled lipid accumulation score” value [3] was at most 0 and the “scaled lipid accumulation score” value [1] was at most 0.

C#Cc1cccc(Nc2ncnc3cc(OC)c(OCCCCCCC(=O)NO)cc23)c1 was tested, and the “scaled lipid accumulation score” value [3] was 0.652 and the “scaled lipid accumulation score” value [1] was 0.306.

With COc1cc2c(Nc3ccc(NC(=O)c4ccccc4)cc3)ncnc2cc1OCCCN1CCOCC1 [listing 1 of 4 here] the “scaled lipid accumulation score” value [1] was 1.14 (active).

For C#Cc1cccc(Nc2ncnc3cc(OCCOC)c(OCCOC)cc23)c1 [Erlotinib], the “scaled lipid accumulation score” value (library stock concentration: 5.1 mM) was at most -0.006.

With COc1cc2ncnc(Nc3ccc(NC(=O)c4ccccc4)cc3)c2cc1OC [Aurora Kinase Inhibitor II] the “scaled lipid accumulation score” value [3] was at most 0.

In the case of COc1cc2c(Nc3ccc(NC(=O)c4ccccc4)cc3)ncnc2cc1OCCCN1CCOCC1 [listing 2 of 4 here], the “scaled lipid accumulation score” value [3] is reported as 1.06 (active) and the “scaled lipid accumulation score” value [1] is reported as 1.11 (active).

COc1cc2c(Nc3ccc(NC(=O)c4ccccc4)cc3)ncnc2cc1OCCCN1CCOCC1 [listing 3 of 4 here] was tested, and the “scaled lipid accumulation score” value [4] was at most -0.001, the “scaled lipid accumulation score” value [5] was at most -0.009 and the “scaled lipid accumulation score” value [6] was 0.256.

With COc1cc2c(N3CCN(C(=O)Nc4ccc(OC(C)C)cc4)CC3)ncnc2cc1OCCCN1CCCCC1 [listing 1 of 2 here] the “scaled lipid accumulation score” value [5] was 0.045, the “scaled lipid accumulation score” value [6] was 0.538 and the “scaled lipid accumulation score” value [1] was 0.65.

COc1cc2c(N3CCN(C(=O)Nc4ccc(OC(C)C)cc4)CC3)ncnc2cc1OCCCN1CCCCC1 [Tandutinib (MLN518)] was tested, and the “scaled lipid accumulation score” value [3] was 0.295 and the “scaled lipid accumulation score” value [1] was 0.406.

With C#Cc1cccc(Nc2ncnc3cc(OCCOC)c(OCCOC)cc23)c1 the “scaled lipid accumulation score” value [4] was at most -0.009, the “scaled lipid accumulation score” value [5] was ≤ -0.009 and ≤ -0.005 and the “scaled lipid accumulation score” value [6] was ≤ -0.009 and ≤ -0.005. For the same compound, the “scaled lipid accumulation score” value [1] was 0.052 and 0.04.

COc1cc2c(Nc3ccc(NC(=O)c4ccccc4)cc3)ncnc2cc1OCCCN1CCOCC1 [listing 4 of 4 here] was tested, and the “scaled lipid accumulation score” value [1] was 1.03 (active).

In the case of COc1cc2ncnc(N3CCN(C(=O)Nc4ccc(Oc5ccccc5)cc4)CC3)c2cc1OC [PDGF Receptor Tyrosine Kinase Inhibitor III], the “scaled lipid accumulation score” value [3] is reported as at most 0.

With COc1cc2c(N3CCN(C(=O)Nc4ccc(OC(C)C)cc4)CC3)ncnc2cc1OCCCN1CCCCC1 [listing 2 of 2 here] the “scaled lipid accumulation score” value [1] was 1.24 (active).
